RMI FANCM FP: RMI-FANCM interaction inhibition; Fluorescence polarization, RMI core complex with F-MM2 peptide; stronger effect = lower value; FP signal (polarization) at 33 µM; actives 0.58% (n = 70,000); in the data active means FP signal below about 40
Active calls of the source: *. Shown is part of a subset that was picked to be rich in hits.

SMILES	RMI FANCM FP
Cc1ccc(CC(=O)Nc2nnc(-c3ccco3)o2)c(C)c1	57
O=C1CC(Nc2ccc(Cl)cc2)C(=O)N1c1ccc(Cl)cc1 (stereo unspecified)	56
COC(=O)c1ccc(OCC(O)CN2CCN(CCN3C(=O)c4cccc5cccc(c45)C3=O)CC2)cc1 (stereo unspecified)	56
COc1ccc(NN=C(C#N)C#N)cc1	51
N#C/C(=C\Nc1ccc(S(=O)(=O)NC(N)=O)cc1)c1nc(-c2ccc(Cl)cc2)cs1	15*
CCOC(=O)c1cc(C#N)c(SCC(=O)Nc2ccc(C(C)=O)cc2)[nH]c1=O	55
Cc1nc(SCc2ccccc2F)[nH]c(=O)c1CC(=O)O	65
O=C(CN1C(=O)c2ccccc2C1=O)NCCN1CCOC(c2ccccc2)C1 (stereo unspecified)	71
O=C1N=C(N2CCN(c3ccccc3[N+](=O)[O-])CC2)S/C1=C/c1cccs1	18*
COc1ccc(-c2c(C#N)c(SCC(=O)c3ccc4c(c3)OCCO4)nc3c2C(=O)CC(C)(C)C3)cc1	164
Cc1[nH]c2ccccc2c1C(Nc1ccccc1F)c1ccccn1 (stereo unspecified)	97
Cc1cc(C)c2ccc(N)nc2n1	62
O=Cc1cccc2cccnc12	60
Cn1c(SCc2ccc([N+](=O)[O-])cc2)nc2c(c1=O)SCC2	55
O=C(CCc1nc2sc3c(c2c(=O)[nH]1)CCCCC3)N1CCN(c2ccccc2F)CC1	66
Oc1ccc(-c2[nH]ncc2Oc2ccccc2)c(O)c1O	31*
Nc1ncnc2c1CCC2	82
Clc1ccc2c(Nc3ccc4c(c3)OCO4)ccnc2c1	58
CC(O)=c1c(=O)nc2ccc(Cl)c3c2=c1c1ccccc1c3=O	-21*
CC(C)c1cc(=O)[nH]c(-n2nc(-c3cccs3)cc2NC(=O)c2cccs2)n1	75
CC(C)N1CCc2c(sc(NC(=O)c3ccc(Cl)s3)c2-c2nc3ccccc3s2)C1	-19*
CCCN1CCCc2cc(CCNC(=O)Cc3cccc(C)c3)ccc21	55
N#Cc1c(-c2ccc(O)cc2)c2c([nH]c1=S)CCC2	59
Cc1ccc(Cc2nnc(NC(=O)c3ccn(C)n3)o2)cc1	65
Oc1ccccc1/C=N\NC(=S)NC1CC2C=CC1C2 (stereo unspecified)	53
SMILES	RMI FANCM FP
CN1CCc2cc(C(CNC(=O)NC3CCCCC3)N3CCCC3)ccc21 (stereo unspecified)	61
O=C(O)c1cc(O)c2c(c1)C(=O)c1cc(O)cc(O)c1C2=O	57
COc1ccc(-c2cc(-c3ccc(Cl)cc3)nc3sc(C(=O)N4CCOCC4)c(N)c23)cc1	-18*
Cc1cc(C(=O)Nc2ccc(S(C)(=O)=O)cc2)no1	64
Cc1ccc(C)c2[nH]c(=O)c(CCNC(=S)Nc3cccc(Br)c3)cc12	74
COc1ccccc1-c1ccc(N2CCN(S(=O)(=O)CCc3ccccc3)CC2)nn1	151
CCOC(=O)c1c(NC(=O)c2ccc([N+](=O)[O-])o2)sc2c1CCN(C(C)=O)C2	63
Cc1ccc(C)c(Cn2cnc3cc(C)c(C)cc32)c1	60
N#CCCSc1ccccc1NC(=O)/C=C/C(=O)O	64
CCOc1ccc(-n2nnnc2CNC(=O)Nc2ccccc2Cl)cc1	55
Cc1[nH]n(C)c(=O)c1N=Nc1ccc2c(c1)COCO2	49
Cc1ccc(-n2ncc3c(=O)n(CC(=O)Nc4ccc([N+](=O)[O-])cc4)cnc32)cc1	58
Cc1cc(C(=O)CSc2nnnn2-c2ccccc2)c(C)n1-c1ccccc1	63
O=C(O)/C=C\C(=O)Nc1cccc2ccccc12	-3*
O=C1c2ccccc2C(=O)c2c(Sc3cccc4c3C(=O)c3ccccc3C4=O)cccc21	60
Cc1cc(NS(=O)(=O)c2ccc(NC(=O)c3oc4cc(C)c(C)cc4c3C)cc2)nc(C)n1	17*
S=c1[nH]nc(-c2ccncc2)n1/N=C\c1cccnc1	55
O=C(COc1ccc(Cl)cc1Cl)NCC1CCN(C2CCCC2)CC1	86
COc1ccc(N2CCN(Cc3cc(=O)oc4c3ccc3ccccc34)CC2)cc1	59
CCOc1ccc(N2CC(NC(=O)NCC3CCCO3)CC2=O)cc1 (stereo unspecified)	56
O=C(O)c1ccc(=O)[nH]n1	69
C/C(=N/O)c1ccc2c(c1)C(C)(C)CCC2(C)C	54
CCOC(=O)c1cnc2cc(C(F)(F)F)ccc2c1Nc1ccc(S(=O)(=O)N(C)C)cc1	65
O=C(O)CCN1C(=O)/C(=C\c2cccnc2)SC1=S	62
O=C(N=Nc1c(O)[nH]c2ccc([N+](=O)[O-])cc12)c1ccncc1	62
SMILES	RMI FANCM FP
O=C(N1CCN(c2ccccc2)CC1)C1(c2cccs2)CCCC1	59
CCN1CCCc2cc(CCNC(=O)c3ccccc3C(F)(F)F)ccc21	0*
COc1cccc(-n2nnnc2SCC(=O)Nc2ccccc2F)c1	59
Cc1oc(-c2ccc(Cl)cc2[N+](=O)[O-])cc1C(=O)Nc1ccc(S(N)(=O)=O)cc1	13*
C(/C=C/c1ccco1)=N/Nc1nnc(-c2ccccc2)c(-c2ccccc2)n1	21*
CC(=O)Nc1cccc(NC(=O)CCc2csc(NC(=O)c3ccc(=O)[nH]c3)n2)c1	62
Cn1c(=O)c2c(O)c(C=NCc3ccccc3)c(=O)n(-c3ccccc3)c2n(C)c1=O	56
CC(C)c1cc(=O)[nH]c(-n2nc(-c3cccs3)cc2NC(=O)/C=C\c2ccc3c(c2)OCO3)n1	26*
O=C1c2cccc3c([N+](=O)[O-])ccc(c23)C(=O)N1Cc1cccnc1	-13
CN(C)C(CNC(=O)c1cccs1)c1cccc2ccccc12 (stereo unspecified)	50
CCOC(=O)N/N=C(\CN1C(=O)c2ccccc2C1=O)c1ccc(C(F)(F)F)cc1	62
O=C(Cn1cnc2ccccc21)N1CCOCC1	58
O=C(Oc1ccc(COC(=O)c2ccccc2O)cc1)c1ccccc1	60
CC(C)N1CCc2c(sc(NC(=O)c3c(F)cccc3F)c2-c2nc3ccccc3s2)C1	-10*
CCOC(=O)c1c(-c2ccc(OC)cc2)csc1NC(=O)CNCCCN1CCOCC1	73
COc1ccc(-c2cc3c(=O)[nH]nc(SCc4ccc(C)cc4)n3n2)cc1OC	60
Cc1coc2ccccc2c1=O	63
Cc1nc(-n2nc(-c3ccco3)cc2NC(=O)c2ccco2)[nH]c(=O)c1C	46
